# Source: PubChem BioAssay (National Center for Advancing Translational Sciences (NCATS))
# Most compounds without a hit are left out; they make up all but 21% or so of the library.
# Pf growth 48h = inhibits P. falciparum growth in the first generation, 48 h; P. falciparum luciferase growth in erythrocytes, 48 h; Potency, µM (doses to about 28.7 µM), for the others: at the top dose activity change, negative = inhibition, actives largely listed as inhibitors; 310,000 tested, 5.9% active; AID 504832; further: potency means the concentration at half of the fitted maximal effect; on the % scale 0 is the no-effect control and ±100 the full control effect
#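 A one-generation exposure of luciferase-tagged malaria parasites in RPMI 1640/Albumax erythrocyte culture, 37 C and 5% CO2. Inhibition is inferred from decreased luminescence after adding detection reagent.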
# CHX counter = counter-screen for Shiga toxin inhibitors: cycloheximide protein synthesis inhibition; cell reporter, cycloheximide protein synthesis inhibition counterscreen; max response, %; 300,000 tested, 12% active; AID 2314; in the data active means max response mostly above about 13%, no sharp cut-off; inactive means mostly below about 14%; further: read at 38.3 µM for the half of the compounds with a filed dose; 0% is about no effect
# Shiga toxin inh = Shiga toxin inhibition. inhibition, % at 38.7 µM. 290,000 tested, 9.2% active. Vero cells, Shiga toxin protein synthesis inhibition reporter; in the data active means inhibition mostly above about 28%, no sharp cut-off; inactive means mostly below about 43%; further: 0% is about no effect
# Pf growth 96h = P. falciparum growth inhibition at 96 hours. P. falciparum luciferase reporter growth, 96 h. Potency, µM (highest dose often 28.7 µM), without a hit: at the top dose activity change, negative = inhibition, hits mostly inhibitors. 320,000 tested, 6.9% active. AID 504834; further: potency means the concentration at half of the fitted maximal effect; on the % scale 0 is the no-effect control and ±100 the full control effect
#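 Luminescence readout: decreased luciferase signal marks inhibited growth of reporter-expressing P. falciparum in infected red cells (2% hematocrit, 0.05% parasitemia final), exposed to compound two generations (96 h, 37 C, 5% CO2).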
# Starred values were filed as active, the others as inactive; ? = inconclusive; nt = no result shown; + = active, no number; [ ] = dose if it differs, or a comment. Unless noted, the call rests on the fitted dose curve; in most records, active means well fitted inhibition curve with a large enough effect; inconclusive means small, poorly fitted or top-dose-only effect, or another doubt; inactive means no such curve, though single readings can be large or run the other way.
SMILES,Pf growth 48h,CHX counter,Shiga toxin inh,Pf growth 96h
Cc1cc(=O)oc2ccc(OCc3ccccc3)cc12,?,-3.5,-7.6,0.9%
COc1ccc(-c2nc3c(c4nnc(SC(C)C(=O)Nc5ccc(C)cc5)n24)COC(C)(C)C3)cc1 (configuration not stated),7.38µM*,-3.1,-7.7,2.62µM*
CCCN(CC(=O)Nc1ccccc1OC)C(=O)CCNC(=O)c1ccccc1OC,-6.8%,nt,nt,1.3%
O=C(NCc1ccccc1Br)c1ccncc1,3.4%,3.0,17.1,-1.9%
CC1CCC2(CC1)NC(=O)N(Cc1cc(=O)n3ccsc3n1)C2=O (configuration not stated),39.9%,-2.7,-1.3,-3.1%
CC(=O)N1CCOCCOCCN(C(C)=O)CCOCCOCC1,34.7%,6.7,3.4,19.9%
CSc1nc2c(c(=O)n1Cc1ccccc1)SC(C)C2 (configuration not stated),11.7µM*,-1.1,-6.9,-11.9%
CC[n+]1c(/C=C/c2ccc(N(C)C)cc2)ccc2ccccc21,0.657µM*,24.1*,+,0.415µM*
CCOC(=O)N1CCN(C(=O)CCS(=O)(=O)c2ccc3c(c2)CC(C)N3C(=O)CC)CC1 (configuration not stated),0.6%,-2.6,13.3,14.7µM*
O=C(CNCc1cccs1)Nc1ccc(S(=O)(=O)N2CCCCC2)cc1,-12.7%,-1.5,-10.3,18.4%
COc1ccc(OC)c(Nc2nc(N)nc(CCl)n2)c1,?,-1.0,20.4,?
COc1ccc(CNC(=O)/C=C/c2ccc(S(=O)(=O)NCc3ccco3)cc2)cc1OC,?,0.8,-3.4,?
O=C(N[C@@H](Cc1ccccc1)C(=O)OCc1ccccc1)c1nc[nH]c1C(=O)N1CCc2ccccc2C1,?,18.1*,16.2,39.5%
CC(C)(C)c1cc(C(=O)N/N=C/c2ccccn2)n[nH]1,1.6%,21.1*,52.6*,-6.0%
O=C(CNc1ccccc1C(=O)O)c1ccccc1,-15.6%,18.2*,50.7,8.5%
N#CCSc1nnc(Nc2ccccc2)s1,15.2%,12.2,35.3,nt
CCOC(=O)C[n+]1c(C)ccc2c1CCC2,-6.4%,-0.8,-2.8,8.28µM*
C/C(CC(=O)N1CCN(C=O)CC1)=N\NC(=O)c1ccc([N+](=O)[O-])cc1,-26.4%,20.0*,64.2,104.1%
CCCn1c(N)c(C(=O)CSc2n[nH]c(-c3ccc(C)cc3)n2)c(=O)[nH]c1=O,?,nt,nt,-10.1%
CCn1nnc2cc(C(=O)NCCc3ccccc3F)ccc21,201.2%,18.6,58.2*,-9.8%
CCOC(=O)C1CCCN(c2c(NCCN(CC)c3ccccc3)c(=O)c2=O)C1 (configuration not stated),10.4µM*,1.0,7.8,-28.9%
Cc1ccc(-n2nc3ccc(NC(=O)c4cccc([N+](=O)[O-])c4C)cc3n2)cc1,33.1%,28.3*,51.8,39.1%
CC(=O)Nc1ccc2nc(NC(=O)c3ccc([N+](=O)[O-])o3)sc2c1,?,9.7,7.7,?
CCN1CCN(c2ccc(NC(=O)c3ccc4c(c3)OCO4)cc2)CC1,68.3%,29.0*,55.8*,nt
CC(C)OC(=O)CC(=O)CSc1nc2c(c(-c3cccs3)c1C#N)CCC2,9.7%,-0.6,8.4,-3.3%
SMILES,Pf growth 48h,CHX counter,Shiga toxin inh,Pf growth 96h
c1ccc(CCc2nc3ccccc3[nH]2)cc1,83.3%,40.8*,78.2*,5.86µM*
CC(C)C(=O)Nc1cc(=O)[nH]c2ncnn12,9.7%,-1.7,14.1,-2.4%[5.75 µM]
C/C(=N\O)c1noc(C)c1C(=O)Nc1nccs1,1.7%,-2.1,6.9,15.4%
OCC1(Cc2ccccc2)CCN(Cc2cnc(-c3ccc(Cl)cc3)nc2)CC1,?,39.0*,90.7*,31.7%
Cn1c(SCc2ccc(Cl)cc2)nnc1C1CC1,22.8%,-0.5,9.1,4.2%
COc1ccc(-c2nn(-c3ccccc3)cc2/C=C/C(=O)N2CCN(c3ccccn3)CC2)cc1,?,-3.0,-1.3,10.4µM*
COc1cccc(/C=C2\N=C3CCCCCN3C2=O)c1,nt,51.8*,106.4*,-8.0%
Cc1ccc(NC(=O)N2CCC(C(N)=O)CC2)cc1,-1.3%,-1.5,27.3,27.1%
O=C(NCCc1nc2ccccc2[nH]1)c1cccc(Br)c1,-7.9%,-2.4,-2.6,7.5%
CCN1CCCC1CNC(=O)c1cc2c(-c3cccc(OC)c3)nn(C)c2s1 (configuration not stated),?,1.2,-3.9,5.86µM*
